Source: PubChem
FBW7 activator: activators of human E3 ligase FBW7; Q969H0; AlphaScreen FBW7–phospho-cyclin E peptide binding, activator screen; normalized activity (activation), % at 26.1 µM; 650,000 tested, 0.13% active; AID 1259310; in the data active = normalized activity above about 1.9%;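 note: purified mutant Fbw7 with reduced substrate affinity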
MITF primary: human MITF inhibition, primary screen | AlphaScreen MITF homodimerization, bead proximity signal | inhibition, % at 2.6 µM | 650,000 tested, 0.91% active | O75030; in the data active = inhibition above about 50%;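 note: 0% = vehicle wells with protein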
Target sequence (O75030 whole entry, looked up): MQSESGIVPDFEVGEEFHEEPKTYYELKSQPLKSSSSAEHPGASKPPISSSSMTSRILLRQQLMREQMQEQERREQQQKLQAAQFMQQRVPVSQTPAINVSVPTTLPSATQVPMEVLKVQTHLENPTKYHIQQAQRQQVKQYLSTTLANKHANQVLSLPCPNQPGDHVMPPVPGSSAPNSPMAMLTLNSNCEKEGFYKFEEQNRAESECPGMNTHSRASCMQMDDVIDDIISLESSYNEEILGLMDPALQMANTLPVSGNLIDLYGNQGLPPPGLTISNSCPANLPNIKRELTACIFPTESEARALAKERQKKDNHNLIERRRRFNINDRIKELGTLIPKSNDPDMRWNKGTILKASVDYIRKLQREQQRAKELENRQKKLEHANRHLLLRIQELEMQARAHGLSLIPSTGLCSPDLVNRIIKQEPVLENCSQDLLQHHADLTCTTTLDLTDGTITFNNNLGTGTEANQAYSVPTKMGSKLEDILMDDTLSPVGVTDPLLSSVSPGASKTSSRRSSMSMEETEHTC
GPR151 ag: activators of human GPR151; Q8TDV0; PathHunter beta-arrestin GPR151 cells, luminescence; activation, % at 11.2 µM; 650,000 tested, 1% active; AID 1508602; in the data active = activation above about 4.9%;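 note: 0% = median of compound wells and 100% = cells with positive control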
TEAD-YAP inh: TEAD-YAP interaction inhibition; HEK-TIYL cells, TEAD-Gal4/YAP UAS-luciferase luminescence; inhibition, % at 9.12 µM; 640,000 tested, 1.4% active; in the data active = inhibition above about 32%;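 note: 0% = median of test compound wells and 100% = reference inhibitor wells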
GPR151 conf act: confirmation of human GPR151 activators | activation, % at 11.2 µM | 6,700 tested, under 10 active | AID 1508609 | GPR151 PathHunter beta-arrestin cells, luminescence, 90 min; % of EA-reagent control over plate median | shares compounds with GPR151 ag;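 active = mean percent activation across replicates above the confirmation screen cutoff of 4.91%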
GPR119 counter: activates human GPR119 in a GPR151 counter-screen | shares compounds with GPR151 ag | GPR119 PathHunter beta-arrestin cells, luminescence, 90 min; 0 = compound-well median, 100 = enzyme-acceptor control | AID 1508611 | activation, % at 11.2 µM | 6,700 tested, 0.3% active;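 active = mean percent activation in the counterscreen above 29.09%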;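 note: counterscreen on off-target GPR119 to flag nonselective hits from the GPR151 activator screen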
* marks the source's active call; other numbers are inactive results; x = no result given; ! = a repeat was not active. This is a sample that favours compounds with a hit; in the whole collection about 3.5% have one here.

SMILES | FBW7 activator | MITF primary | GPR151 ag | TEAD-YAP inh | GPR151 conf act | GPR119 counter
Cc1cc2cc(NS(=O)(=O)c3cccc(C(F)(F)F)c3)ccc2[nH]1 | -0.1 | 16.0 | -1.0 | -0.4 | x | x
O=C(O)c1ccccc1Nc1nc(N2CCOCC2)nc(N2CCOCC2)n1 | 0.0 | -2.8 | 9.0* | -40.9 | -0.9 | -12.8
O=C(Nc1ccc(F)cc1F)C(=O)N1CCCCC1 | 0.3 | -9.7 | 7.1* | -33.4 | 1.0 | 2.5
CN(C)c1ccc(-c2cnc3ccc(NCCc4ccccn4)nn23)cc1 | 0.5 | 30.9 | -0.7 | 28.7 | x | x
COc1ccc(C2CC(C(F)(F)F)n3ncc(C(=O)N4CCCc5ccccc54)c3N2)cc1OC (centres undefined) | 0.2 | -7.2 | -0.6 | -21.1 | x | x
CC(C)OC(=O)COc1ccc2c(=O)c(Oc3ccccc3Cl)coc2c1 | 0.0 | 7.8 | 0.0 | 12.0 | x | x
CCN1CCN(CC(=O)Nc2ccc(C(C)=O)cc2)CC1 | -0.1 | -2.4 | 7.5* | 8.0 | 0.3 | 4.6
COc1cc(/C=N/N2C(C)CCCC2C)cc(Br)c1O (centres undefined) | -0.2 | -12.1 | 8.2* | 0.9 | -1.1 | -8.8
CCCCN(CC)S(=O)(=O)c1ccc(C(=O)Nc2sc3c(c2C(=O)OCC)CCN(C(C)C)C3)cc1 | 0.0 | -0.7 | 5.6* | -3.6 | -1.6 | -11.0
Cc1cc(Br)ccc1NC(=O)NCc1noc2ccccc12 | -0.1 | -0.1 | 6.1* | -3.7 | -1.0 | 5.6
CCCNc1nccc(-c2c(-c3ccc(F)cc3)nc3n2[C@@H](CO)[C@H](C)C3)n1 | -0.2 | 2.8 | -2.2 | -0.3 | x | x
Cc1ccc(CNS(=O)(=O)c2cc(C(=O)Nc3ccc(C(C)C)cc3)ccc2F)cc1 | 0.3 | 13.0 | 5.8* | 3.8 | 1.3 | 7.2
CCOC(=O)C1=C(C)N=c2s/c(=C\c3ccco3)c(=O)n2C1c1cccs1 (centres undefined) | -0.1 | 15.6 | 7.5* | 6.1 | 0.9 | 0.8
NC(=O)COC(=O)c1ccc(S(=O)(=O)N2CCCc3ccccc32)cc1 | 0.0 | 1.0 | 1.0 | -2.1 | x | x
CC(=O)CC(=O)NC(C)c1ccccc1 (centres undefined) | 0.0 | 2.7 | 2.2 | 13.3 | x | x
NC1=NC(=O)/C(=C/c2ccc(-c3ccccc3)o2)S1 | -0.1 | -12.4 | 1.4 | -46.4 | x | x
CC1(C)Cc2ccccc2/C(=C/C(=O)Nc2ccc([N+](=O)[O-])cc2)N1 | 0.3 | -16.5 | 5.5* | -5.2 | 0.7 | 11.5
O=C(N/C(=C/c1ccc(Cl)cc1)C(=O)N1CCOCC1)c1ccccc1 | -0.1 | -2.1 | 2.0 | 3.0 | x | x
Cc1ccc(C(C(=O)NC2CCCC2)N(C)C)cc1 (centres undefined) | 0.1 | 15.9 | -0.7 | 10.2 | x | x
CCc1ccc2c(c1)/C(=C/C(=O)c1cccs1)C(=O)N2 | -0.2 | -26.0 | 16.8* | 0.3 | 0.9 | -3.4
N#Cc1ccc(Oc2ccc(C(=O)OCC(=O)c3ccccc3)cc2)cc1C#N | -0.1 | -17.7 | -0.4 | 7.4 | x | x
O=C(Nc1ccc2oc(-c3ccccc3Cl)nc2c1)c1ccc(Cl)cc1Cl | 0.0 | 8.8 | 0.9 | -1.2 | x | x
O=C(COc1ccc2ccccc2c1)Nc1cccc(C(=O)Nc2ccccc2C(=O)O)c1 | -0.1 | -3.7 | 1.1 | 8.0 | x | x
O=C(N/N=C/c1ccc([N+](=O)[O-])cc1)C(=O)Nc1cccc2ccccc12 | -0.2 | -2.2 | 0.3 | 1.4 | x | x
Cc1ccc(NC(=O)CO/N=C(\N)c2nonc2N)cc1 | 0.1 | 8.5 | 5.9* | 6.5 | 0.7 | -6.3
SMILES | FBW7 activator | MITF primary | GPR151 ag | TEAD-YAP inh | GPR151 conf act | GPR119 counter
CCCCCNC(=O)C(NS(=O)(=O)c1ccc(I)cc1)C(C)C (centres undefined) | 0.0 | 14.5 | -0.8 | 1.0 | x | x
CCOCCCNC(=O)Cc1cccc2ccccc12 | 1.0 | 14.5 | -1.6 | 6.1 | x | x
Cc1n[nH]c(C)c1CCC(=O)N/N=C/c1ccc(Cl)cc1 | 0.1 | 12.7 | 6.0* | -0.2 | 0.5 | 4.4
CC(C(=O)c1ccc(-c2ccccc2)cc1)[n+]1ccccc1 (centres undefined) | -0.2 | -9.8 | 0.3 | 17.9 | x | x
CCOC(=O)c1nc2ccc(Cl)cn2c1Br | 0.2 | 12.7 | -0.2 | -5.3 | x | x
CCCC(C)C(=O)N1CCN(c2ccc(F)cc2)CC1 (centres undefined) | 0.0 | 5.6 | 1.1 | 2.9 | x | x
CC1(C)C(c2ccco2)=[N+]([O-])C2(CCCC/C2=N\Nc2cccc(Cl)c2)N1O (centres undefined) | -0.3 | 6.2 | 1.0 | -1.9 | x | x
NS(=O)(=O)c1ccc(NC(=O)CCCC(=O)Nc2ccc(S(N)(=O)=O)cc2)cc1 | 0.3 | 5.5 | 0.1 | 7.4 | x | x
COc1ccccc1NC(=O)c1ccc(SCC(=O)NC2CCCCCC2)c([N+](=O)[O-])c1 | 0.0 | 14.6 | 8.3* | 12.9 | -0.3 | 6.0
O=C(CCC1(Cc2ccccc2)CCC(=O)N1)NCC1CCCO1 (centres undefined) | 0.0 | 6.4 | -0.1 | -7.8 | x | x
O=C1CCSc2c1cccc2C(=O)NCc1ccc2c(c1)OCO2 | 0.3 | 2.6 | 5.6* | 26.4 | 0.6 | 1.5
CCN(CC)S(=O)(=O)c1cccc(C2=N/C(=C\c3ccc(C#N)cc3)C(=O)O2)c1 | 0.0 | 13.7 | -0.2 | 1.9 | x | x
Cc1ccccc1CNC(=O)C(=O)NCc1ccc2c(c1)OCO2 | -0.1 | 2.5 | 5.4* | 6.9 | -0.3 | 5.9
CCN(CC)S(=O)(=O)c1cccc(C(=O)NN)c1 | -0.1 | -3.4 | 5.5* | -11.3 | -0.2 | -8.8
O=C(Nc1ccc2c(c1)OCCO2)Nc1nnc(N2CCCC2)s1 | -0.2 | 1.0 | 5.7* | -18.8 | 0.3 | -0.8
COc1cc(OC)cc(-n2nc(C(=O)N3CCCCC3)c3ccccc3c2=O)c1 | -0.1 | 10.1 | 12.8* | 5.7 | -0.3 | -0.3
CC(=O)N1CCOc2cc(S(=O)(=O)N3CCN(C)CC3)c(Cl)cc21 | 0.0 | 8.6 | 5.1* | -3.1 | 0.8 | 5.7
COc1cc(NS(=O)(=O)c2cc(C(=O)O)ccc2OC)cc(OC)c1 | 0.2 | 2.5 | 9.2* | 10.4 | 0.2 | 7.9
CCN(CC)c1nc(NCc2cccc(C(F)(F)F)c2)nc(NCc2ccc3c(c2)OCO3)n1 | 0.1 | 6.7 | 6.4* | -6.2 | 0.0 | -10.1
COc1ccc2[nH]c3c(=O)n(CCCC(=O)Nc4ccccc4)c(=S)[nH]c3c2c1 | -0.2 | -1.3 | 7.7* | 3.2 | -0.7 | -6.7
CCOC(=O)c1ccc(CN2C(=O)CCC2CCNCc2ccccc2)o1 (centres undefined) | -0.2 | -2.7 | -0.7 | 15.1 | x | x
CCc1nn(C(CC)C(=O)NC2CCCC2)c(=O)c2cc3oc(C)cc3n12 (centres undefined) | -0.3 | 3.7 | 12.8* | 4.9 | -0.2 | -1.3
COc1ccc2c(c1)c(CC(=O)Nc1ccc(NC(C)=O)cc1)c(C)n2C(=O)c1ccc(Cl)cc1 | x | -8.2 | 6.2* | x | 0.2 | 10.8
Nc1cccc(-c2cc(C(=O)O)c3cc(Br)ccc3n2)c1 | 0.0 | 7.3 | 6.7* | -0.9 | -0.8 | -11.7
O=C(Nc1ccc(Cl)c(C(=O)O)c1)c1cncc(Br)c1 | 0.2 | 15.0 | -0.3 | -0.3 | x | x
N#C/C(=C\Nc1ccc(F)c([N+](=O)[O-])c1)c1nc(-c2cccc([N+](=O)[O-])c2)cs1 | 0.0 | -7.8 | 8.8* | -3.4 | -0.6 | 4.1
